The target in test [1] is Estrogen receptor (Homo sapiens) + Estrogen receptor beta (Homo sapiens) (UniProt P03372+Q92731). The experiment in a line: OT_ER_ERaERb_1440: Odyssey Thera (OT) 24-hour HEK293T Protein-Complementation Assay for Estrogen Receptor-alpha/-beta Homodimer (AID 2283356).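 Also: heteromer of ER alpha and ER beta binding domains; hits raise reporter fluorescence and both agonists and antagonists give an increase.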 Summed up:
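24 h exposure; HEK293T PCA cells with ERα/ERβ LBD fragments; signal rise in nuclear or whole-cell fluorescence over vehicle.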

In test [2] the target is Estrogen receptor beta (Homo sapiens) (UniProt Q92731). The experiment in a line: OT_ER_ERbERb_0480: Odyssey Thera (OT) 8-hour HEK293T Protein-Complementation Assay for Estrogen Receptor-beta/-beta Homodimer (AID 2283357).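 Also: active means signal gain over DMSO baseline.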 Summed up: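 Homodimerization of ER-beta LBD measured by protein-fragment complementation in HEK293T; 8 h dosing; fixed, Draq5 counterstain; fluorescence intensity gain over DMSO baseline, positive fitting direction; laser scanning cytometry.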

The target in test [3] is human Peroxisome Proliferator-activated Receptor alpha (PPARa), PPARA (gene 5465) (UniProt Q07869). Description: NVS_NR_hPPARa: NovaScreen (NVS) Nuclear Receptor Binding Assay for human Peroxisome Proliferator-activated Receptor alpha (PPARa) (AID 2283359).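 Also: activity means loss of TR-FRET signal versus DMSO baseline.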 Put shortly:
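TR-FRET signal measured at 1 h post-dosing; loss-of-signal versus DMSO negative control taken as activity. Extracted gene-protein, cell-free format. Initial single-point duplicates at 25 uM, then concentration-response retests.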

Test [4] deals with guinea pig Sigma Receptor, Non-selective Binding, SIGMAR1 (gene 100135589) (UniProt Q60492). The experiment in a line: NVS_OR_gSIGMA_NonSelective: NovaScreen (NVS) Nuclear Receptor Binding Assay for guinea pig Sigma Receptor, Non-selective Binding (AID 2283367). Summed up: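 Membranes from guinea pig brain incubated with radioligand and test chemical for 1 h, then filtered and scintillation-counted. Duplicate primary testing at 25 uM, with concentration-series follow-up for actives.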

The subject of test [5] is guinea pig Dopamine Transporter (DAT), gene 100714898. Description: NVS_TR_gDAT: NovaScreen (NVS) Transporter Assay for guinea pig Dopamine Transporter (DAT) (AID 2283369).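 Also: active compounds lower bound radioligand signal relative to DMSO.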 Summed up:
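Primary pass: duplicate wells at 25 uM, threshold e.g. 30% inhibition. Follow-up: singleton concentration-response, highest 50 uM. Radioligand binding on guinea pig striatal membranes, 2 h, filtration scintillation detection.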

Test [6] deals with PGR (gene 5241) (UniProt P06401). Description: NVS_NR_hPR: NovaScreen (NVS) Nuclear Receptor Binding Assay for human Progestron Receptor (PR) (AID 2283360).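 Also: active means loss of bound radioligand signal versus DMSO baseline.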 Summed up:
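T47D lysate; tritiated or iodinated radioligand; scintillation count at 18 h. DMSO = negative control/baseline. Primary: 25 uM, duplicate. Secondary: concentration series for actives.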

The subject of test [7] is rat Norepinephrine Transporter (NET), gene 83511. The experiment in a line: NVS_TR_rNET: NovaScreen (NVS) Transporter Assay for rat Norepinephrine Transporter (NET) (AID 2283373). Summed up: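 Competitive radioligand displacement at the rat NET using forebrain membrane preparations, 1 h incubation, filter-based scintillation readout. Primary testing in duplicate at a single 25 uM concentration; confirmed actives retested across concentrations.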

Test [8] addresses human Dopamine Transporter (DAT), SLC6A3 (gene 6531) (UniProt Q01959). Description: NVS_TR_hDAT: NovaScreen (NVS) Transporter Assay for human Dopamine Transporter (DAT) (AID 2283374).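 Also: activity means loss of bound radioligand signal relative to DMSO.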 Summed up: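 hDAT membranes + tritiated/iodinated radioligand, competitive displacement; 1 h; filter scintillation readout. Single conc 25 uM (duplicate), then conc-response for actives. DMSO = negative control.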

Test [9] concerns the target rat Serotonin Transporter (SERT), Slc6a4 (gene 25553) (UniProt P31652). Description: NVS_TR_rSERT: NovaScreen (NVS) Transporter Assay for rat Serotonin Transporter (SERT) (AID 2283375). Summed up:
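Using rat forebrain membrane SERT, test chemicals compete with a radioligand for 1 hour, and bound counts are taken by filter-based scintillation. Screening starts at 25 uM in duplicate, followed by concentration series for actives.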

The target in test [10] is Peroxisome proliferator-activated receptor gamma (Homo sapiens) (UniProt P37231). Description: NVS_NR_hPPARg: NovaScreen (NVS) Nuclear Receptor Binding Assay for human Peroxisome Proliferator-activated Receptor gamma (PPARg) (AID 2283370). Put shortly:
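Extracted receptor protein, cell-free; compound incubated 2 h then fluorescence polarization read. Baseline: DMSO. Actives from 25 uM duplicate screen re-run across concentrations.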

Test [11] addresses rat Mineralocorticoid Receptor (MR), Nr3c2 (gene 25672) (UniProt P22199). Description: NVS_NR_rMR: NovaScreen (NVS) Nuclear Receptor Binding Assay for rat Mineralocorticoid Receptor (MR) (AID 2283355). Summed up: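 Radioligand displacement, scintillation readout; tissue source adrenalectomized rat brain supernatant. Read 24 h post-dose. Screened in duplicate at 25 uM, DMSO negative control, controls on every plate; actives re-run in concentration series.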

For test [12], the target named is Glucocorticoid receptor (Homo sapiens) (UniProt P04150). Description: NVS_NR_hGR: NovaScreen (NVS) Nuclear Receptor Binding Assay for human Glucocorticoid Receptor (GR) (AID 2283363). Summed up: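 Filter scintillation readout of tritiated/iodinated radioligand displaced by test chemical; cell-free extracted protein; 16 h. DMSO = negative control/baseline. Duplicate single-point 25 uM screen, then concentration-response on actives.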

Test [13] addresses human Serotonin Transporter (SERT), SLC6A4 (gene 6532) (UniProt P31645). Description: NVS_TR_hSERT: NovaScreen (NVS) Transporter Assay for human Serotonin Transporter (SERT) (AID 2283372). Put shortly:
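Human platelet membrane preparation; displacement of radioligand from serotonin transporter measured after 1 h by filtration and scintillation counting. Single 25 uM duplicate screen, then concentration series for actives, with DMSO as negative baseline.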

In test [14] the target is mouse Estrogen Receptor alpha (Era), Esr1 (gene 13982) (UniProt P19785). Description: NVS_NR_mERa: NovaScreen (NVS) Nuclear Receptor Binding Assay for mouse Estrogen Receptor alpha (Era) (AID 2283378).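 Also: hit means loss of bound radioligand signal relative to DMSO.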 Put shortly: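 Measurements come from scintillation counting after filtration, taken 18 hours after chemicals were added to a cell-free mouse Era preparation with radioligand. Screening was duplicate at 25 uM, with concurrent positive and negative controls and confirmatory concentration series for actives.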

The target in test [15] is Retinoic acid receptor alpha (Homo sapiens) (UniProt P10276). The experiment in a line: NVS_NR_hRAR_Antagonist: NovaScreen (NVS) Nuclear Receptor Binding Assay for human Retinoic Acid Alpha Receptor Antagonism (RAR) (AID 2283358). Put shortly: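 Read-out: time-resolved FRET binding signal, 2 h post-dose, cell-free extracted protein. Antagonism scored as signal loss versus DMSO negative control. Primary single-concentration screen at 25 uM in duplicate; concentration series for actives.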

Test [16] has the same target. The experiment in a line: NVS_NR_hRARa_Agonist: NovaScreen (NVS) Nuclear Receptor Binding Assay for human Retinoic Acid Alpha Receptor Agonism (RAR) (AID 2283361). Put shortly: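 TR-FRET signal, 2 h post-dosing; cell-free extracted protein; DMSO = baseline, positive fitting direction; 25 uM single-point duplicate, then concentration series for actives.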
Test [17] addresses human Norepinephrine Transporter (NET), SLC6A2 (gene 6530) (UniProt P23975). Description: NVS_TR_hNET: NovaScreen (NVS) Transporter Assay for human Norepinephrine Transporter (NET) (AID 2283377).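 Also: cell-free membrane protein extracted from CHO cells expressing human NET.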 Put shortly: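 CHO cell extracts expressing the transporter; tritiated or iodinated tracer displaced competitively; filtration plus scintillation readout at 1 h. Single-point duplicates at 25 uM, concentration series for follow-up; activity = signal drop relative to DMSO.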

Test [18] deals with Nuclear receptor subfamily 1 group I member 2 (Homo sapiens) (UniProt O75469). The experiment in a line: NVS_NR_hPXR: NovaScreen (NVS) Nuclear Receptor Binding Assay for human Pregnane X Receptor (PXR) (AID 2283365).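 Also: a drop in FRET signal versus DMSO baseline means the compound binds.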 Summed up: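 Read-out: TR-FRET, human PXR, 2 h post-dosing, cell-free. Loss of signal vs DMSO taken as binding activity; 25 uM primary, concentration series secondary.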

Test [19] deals with human Thyroid Receptor Alpha (TRa), THRA (gene 7067) (UniProt P10827). Description: NVS_NR_hTRa_Antagonist: NovaScreen (NVS) Nuclear Receptor Binding Assay for human Thyroid Receptor Alpha Antagonism (TRa) (AID 2283362).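 Also: activity is loss of signal relative to DMSO baseline.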 Put shortly: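 In this biochemical format, receptor protein is dosed with chemical and read after 1 hour via AlphaLISA. Decreases from the DMSO baseline indicate antagonist activity; screening used 25 uM in duplicate before concentration-response confirmation.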

Experimental findings from PubChem BioAssay (EPA / NIEHS) are described below.

Results filed as inconclusive are left out. Calls of active or inactive are those of the source. The calls were made as follows: active = hit-call score of the fitted dose curve at least 0.9, where 1 is the maximum; inconclusive = response in the unintended direction; inactive = score below 0.9.

Chain of rat Serotonin Transporter (SERT), Slc6a4 (gene 25553) (P31652 whole entry, looked up): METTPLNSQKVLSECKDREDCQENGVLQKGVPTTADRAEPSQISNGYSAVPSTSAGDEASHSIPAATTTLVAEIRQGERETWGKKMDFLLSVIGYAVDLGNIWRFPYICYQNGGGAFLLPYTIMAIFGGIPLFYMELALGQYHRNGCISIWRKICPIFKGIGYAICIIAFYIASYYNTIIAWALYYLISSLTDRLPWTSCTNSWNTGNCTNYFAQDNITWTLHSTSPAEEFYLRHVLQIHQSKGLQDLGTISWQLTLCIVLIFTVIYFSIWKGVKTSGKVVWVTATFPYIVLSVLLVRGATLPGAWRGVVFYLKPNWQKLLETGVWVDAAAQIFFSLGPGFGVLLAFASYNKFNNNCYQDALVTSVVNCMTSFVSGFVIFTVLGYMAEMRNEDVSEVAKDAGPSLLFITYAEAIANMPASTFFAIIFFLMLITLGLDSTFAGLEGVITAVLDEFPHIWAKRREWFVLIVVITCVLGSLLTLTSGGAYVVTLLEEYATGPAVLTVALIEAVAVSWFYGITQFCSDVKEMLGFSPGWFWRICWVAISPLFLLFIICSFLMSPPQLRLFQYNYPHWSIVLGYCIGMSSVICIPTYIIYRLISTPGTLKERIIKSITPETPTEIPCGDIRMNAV
Chain of Peroxisome proliferator-activated receptor gamma (Homo sapiens) (P37231 whole entry, looked up): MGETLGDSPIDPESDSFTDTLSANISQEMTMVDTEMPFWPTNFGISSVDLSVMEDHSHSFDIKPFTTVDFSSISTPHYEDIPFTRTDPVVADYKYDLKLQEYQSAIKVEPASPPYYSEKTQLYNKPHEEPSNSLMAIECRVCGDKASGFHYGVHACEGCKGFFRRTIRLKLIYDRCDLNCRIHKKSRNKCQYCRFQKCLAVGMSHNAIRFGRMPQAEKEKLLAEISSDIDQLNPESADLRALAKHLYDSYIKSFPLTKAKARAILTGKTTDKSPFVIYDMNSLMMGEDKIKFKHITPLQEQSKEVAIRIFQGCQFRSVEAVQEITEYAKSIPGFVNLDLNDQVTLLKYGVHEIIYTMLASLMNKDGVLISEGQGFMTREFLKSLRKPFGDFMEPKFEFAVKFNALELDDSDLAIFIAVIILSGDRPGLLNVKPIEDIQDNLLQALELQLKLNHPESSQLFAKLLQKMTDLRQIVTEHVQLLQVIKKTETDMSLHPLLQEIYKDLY
Chain of guinea pig Sigma Receptor, Non-selective Binding, SIGMAR1 (gene 100135589) (Q60492 whole entry, looked up): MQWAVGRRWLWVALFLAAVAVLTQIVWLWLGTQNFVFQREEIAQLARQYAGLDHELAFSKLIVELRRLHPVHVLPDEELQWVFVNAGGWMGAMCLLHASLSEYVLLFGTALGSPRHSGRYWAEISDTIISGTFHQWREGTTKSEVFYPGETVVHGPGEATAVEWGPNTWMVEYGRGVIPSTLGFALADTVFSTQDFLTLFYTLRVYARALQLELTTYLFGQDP
Chain of Estrogen receptor beta (Homo sapiens) (Q92731 whole entry, looked up, the tested form may be a part): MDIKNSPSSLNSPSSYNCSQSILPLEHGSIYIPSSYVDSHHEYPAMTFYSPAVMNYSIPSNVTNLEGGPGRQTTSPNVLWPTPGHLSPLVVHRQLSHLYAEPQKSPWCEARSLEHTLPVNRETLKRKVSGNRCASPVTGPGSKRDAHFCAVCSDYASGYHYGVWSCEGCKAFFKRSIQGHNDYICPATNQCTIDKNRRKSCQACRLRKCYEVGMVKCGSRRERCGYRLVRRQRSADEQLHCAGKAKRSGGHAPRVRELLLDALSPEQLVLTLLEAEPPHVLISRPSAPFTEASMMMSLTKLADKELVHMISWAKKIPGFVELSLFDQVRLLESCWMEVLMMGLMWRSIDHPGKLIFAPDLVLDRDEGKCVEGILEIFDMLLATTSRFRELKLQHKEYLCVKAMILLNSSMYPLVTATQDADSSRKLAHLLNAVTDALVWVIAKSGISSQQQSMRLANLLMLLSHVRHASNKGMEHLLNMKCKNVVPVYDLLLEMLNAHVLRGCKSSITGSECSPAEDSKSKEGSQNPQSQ
Chain of human Dopamine Transporter (DAT), SLC6A3 (gene 6531) (Q01959 whole entry, looked up): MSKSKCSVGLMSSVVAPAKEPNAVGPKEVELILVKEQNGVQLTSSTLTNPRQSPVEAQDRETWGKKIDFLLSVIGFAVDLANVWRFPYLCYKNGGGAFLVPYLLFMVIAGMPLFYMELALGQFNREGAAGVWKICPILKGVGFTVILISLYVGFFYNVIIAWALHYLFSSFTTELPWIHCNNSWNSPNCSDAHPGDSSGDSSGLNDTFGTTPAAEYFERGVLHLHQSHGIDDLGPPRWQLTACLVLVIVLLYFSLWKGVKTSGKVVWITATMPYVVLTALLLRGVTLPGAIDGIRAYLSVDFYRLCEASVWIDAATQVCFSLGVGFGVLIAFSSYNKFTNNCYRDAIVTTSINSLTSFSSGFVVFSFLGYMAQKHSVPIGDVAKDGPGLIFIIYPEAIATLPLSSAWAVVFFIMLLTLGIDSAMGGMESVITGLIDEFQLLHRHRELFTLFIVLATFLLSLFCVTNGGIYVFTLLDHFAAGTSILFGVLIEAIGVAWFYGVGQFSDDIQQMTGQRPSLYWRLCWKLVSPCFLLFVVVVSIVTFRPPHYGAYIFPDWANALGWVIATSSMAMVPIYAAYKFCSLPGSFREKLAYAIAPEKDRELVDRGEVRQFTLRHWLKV
Chain of Estrogen receptor (Homo sapiens) + Estrogen receptor beta (Homo sapiens) (P03372 whole entry, looked up, the tested form may be a part): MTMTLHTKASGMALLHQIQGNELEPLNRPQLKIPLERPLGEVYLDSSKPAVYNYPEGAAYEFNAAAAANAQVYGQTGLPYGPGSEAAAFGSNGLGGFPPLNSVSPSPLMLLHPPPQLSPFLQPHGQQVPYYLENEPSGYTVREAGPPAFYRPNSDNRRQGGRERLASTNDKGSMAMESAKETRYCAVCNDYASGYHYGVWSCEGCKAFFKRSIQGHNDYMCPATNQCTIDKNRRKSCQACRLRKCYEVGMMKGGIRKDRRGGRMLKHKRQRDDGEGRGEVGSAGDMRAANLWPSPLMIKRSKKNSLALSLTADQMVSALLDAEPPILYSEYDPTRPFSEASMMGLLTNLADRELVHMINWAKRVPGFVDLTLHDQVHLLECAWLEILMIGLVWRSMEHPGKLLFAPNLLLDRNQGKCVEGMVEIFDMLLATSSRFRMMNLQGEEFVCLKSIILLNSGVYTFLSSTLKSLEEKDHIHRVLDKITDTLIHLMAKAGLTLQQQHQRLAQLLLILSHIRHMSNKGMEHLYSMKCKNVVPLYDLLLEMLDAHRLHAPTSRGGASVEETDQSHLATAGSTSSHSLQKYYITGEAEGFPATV
Chain of Estrogen receptor (Homo sapiens) + Estrogen receptor beta (Homo sapiens) (Q92731 whole entry, looked up, the tested form may be a part): as the sequence (Q92731 whole entry, looked up, the tested form may be a part) above
Chain of Glucocorticoid receptor (Homo sapiens) (P04150 whole entry, looked up): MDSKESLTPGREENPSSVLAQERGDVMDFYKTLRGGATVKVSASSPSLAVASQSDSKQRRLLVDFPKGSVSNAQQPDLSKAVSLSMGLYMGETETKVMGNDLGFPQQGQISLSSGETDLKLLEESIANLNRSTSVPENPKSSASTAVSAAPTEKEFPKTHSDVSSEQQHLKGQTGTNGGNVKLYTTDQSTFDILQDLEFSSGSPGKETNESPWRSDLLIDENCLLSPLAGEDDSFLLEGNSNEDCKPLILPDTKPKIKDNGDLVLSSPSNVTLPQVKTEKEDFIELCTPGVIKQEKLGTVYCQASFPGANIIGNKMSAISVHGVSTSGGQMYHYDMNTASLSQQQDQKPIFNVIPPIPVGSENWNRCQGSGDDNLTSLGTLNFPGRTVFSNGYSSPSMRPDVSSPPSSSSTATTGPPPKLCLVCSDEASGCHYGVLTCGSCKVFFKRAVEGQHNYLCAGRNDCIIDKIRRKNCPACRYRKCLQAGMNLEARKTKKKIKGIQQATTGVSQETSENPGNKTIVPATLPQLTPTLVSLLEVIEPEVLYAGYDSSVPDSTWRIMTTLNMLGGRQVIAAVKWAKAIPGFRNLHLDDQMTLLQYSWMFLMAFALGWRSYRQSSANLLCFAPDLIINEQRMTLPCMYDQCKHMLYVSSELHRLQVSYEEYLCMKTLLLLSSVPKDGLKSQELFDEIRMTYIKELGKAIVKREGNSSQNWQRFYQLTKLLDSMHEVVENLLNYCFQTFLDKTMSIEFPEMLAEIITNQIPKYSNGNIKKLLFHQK
Chain of PGR (gene 5241) (P06401 whole entry, looked up): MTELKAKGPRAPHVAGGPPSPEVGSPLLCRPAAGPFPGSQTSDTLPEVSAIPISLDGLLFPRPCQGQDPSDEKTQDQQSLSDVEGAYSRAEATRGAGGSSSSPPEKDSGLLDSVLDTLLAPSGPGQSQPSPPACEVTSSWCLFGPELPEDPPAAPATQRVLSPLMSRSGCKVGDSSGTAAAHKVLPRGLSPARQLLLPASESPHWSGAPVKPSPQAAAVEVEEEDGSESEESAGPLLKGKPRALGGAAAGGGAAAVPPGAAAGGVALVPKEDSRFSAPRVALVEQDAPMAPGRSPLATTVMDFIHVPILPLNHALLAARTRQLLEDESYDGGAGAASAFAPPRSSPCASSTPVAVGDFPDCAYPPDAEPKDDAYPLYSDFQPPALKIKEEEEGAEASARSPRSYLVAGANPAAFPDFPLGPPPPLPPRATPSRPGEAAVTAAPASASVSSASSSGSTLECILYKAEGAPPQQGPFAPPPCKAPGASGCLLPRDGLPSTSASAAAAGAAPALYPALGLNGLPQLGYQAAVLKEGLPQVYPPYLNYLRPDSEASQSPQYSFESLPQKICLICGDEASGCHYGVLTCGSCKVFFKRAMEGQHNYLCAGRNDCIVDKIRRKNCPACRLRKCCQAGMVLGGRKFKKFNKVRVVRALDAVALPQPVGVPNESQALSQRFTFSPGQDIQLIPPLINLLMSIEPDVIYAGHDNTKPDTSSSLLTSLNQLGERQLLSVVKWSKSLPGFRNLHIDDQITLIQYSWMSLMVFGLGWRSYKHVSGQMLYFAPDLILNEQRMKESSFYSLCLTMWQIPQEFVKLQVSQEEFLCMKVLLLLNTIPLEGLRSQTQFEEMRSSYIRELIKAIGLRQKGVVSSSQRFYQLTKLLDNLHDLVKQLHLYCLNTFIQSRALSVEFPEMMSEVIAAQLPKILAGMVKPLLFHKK

On to `Cc1ccc(C(C)C)c(O)c1`, for which the outcome in test [1], in test [3], in [4] and in test [5] was inactive. Besides, the AC50 in test [2] is 33.9 µM (active).

Take `NS(=O)(=O)c1cc2c(cc1Cl)NCNS2(=O)=O`: the outcome in [1] and in [2] was inactive.

Consider `COCCOC[C@H](CC1(C(=O)NC2CCC(C(=O)O)CC2)CCCC1)C(=O)Oc1ccc2c(c1)CCC2` (some centres undefined), for which the result in test [1], in [2] and in [6] was inactive.

Regarding `Oc1ccc2c(c1)OC[C@@H](N1CCC(O)(c3ccc(F)cc3)CC1)[C@H]2O`, the result in test [1], in test [2], in test [3], in test [6], in test [4] and in test [7] was inactive. Besides, in [9], the call was inactive. In [8], the AC50 was 12.5 µM (active).

Regarding `O=c1c(O)c(-c2ccc(O)c(O)c2)oc2cc(O)cc(O)c12`, the AC50 in test [1] was 24.8 µM (active); in test [2] it was 2.32 µM (active); in test [10] it was 33.1 µM (active). Besides, in [3], the result was inactive.

As to `CNCc1cc(F)ccc1Oc1ccc(Cl)c(Cl)c1`, the outcome in [1], in [2] and in [6] was inactive. Besides, the AC50 in test [9] is 0.00346 µM (active).

Turning to `CCOC(=O)CCC(=O)OCC`, the AC50 was 25 µM (active) in test [11] and 6.93 µM (active) in test [5]. For the same molecule, the result in test [1], in [2], in test [12], in test [13], in [8] and in [14] was inactive.

As for `CC1=C(/C=C/C(C)=C/C=C/C(C)=C/CO)C(C)(C)CCC1`, the outcome in test [1], in test [2], in [15], in test [3], in [16] and in test [10] was inactive. For the same molecule, the molecule was called inactive in test [17].

Take `CCCCc1ccc2c(n1)[C@@H](c1ccc(OC)cc1C[C@H](C)C(=O)O)[C@H](C(=O)O)[C@H]2c1ccc2c(c1)OCO2`: the result in test [1] and in test [12] was inactive. In addition, in test [10], the AC50 is 5.46 µM (active).

For the molecule `CNC(=O)[C@H]1O[C@@H](n2cnc3c(NCc4cc(Cl)ccc4OCc4cc(C)no4)ncnc32)[C@H](O)[C@@H]1N`, the result in [1], in test [2] and in test [18] was inactive. In addition, in test [4], the AC50 was 9.75 µM (active).

As for `CC(=O)OCCOCCOCCOC(C)=O`, the outcome in test [1] and in test [2] was inactive. Further, in [18], the AC50 was 33.4 µM (active).

In the case of `Nc1ccccc1N`, the result in [1] and in test [6] was inactive.

As to `Cc1c(C(=O)O)c(O)cc2c1C(=O)c1c(O)c([C@@H]3O[C@H](CO)[C@@H](O)[C@H](O)[C@H]3O)c(O)c(O)c1C2=O`, the outcome in test [1], in test [2], in test [5], in [8] and in test [9] was inactive. Besides, the AC50 in [19] was 17.3 µM (active).

With `Cc1oc(-c2ccccc2)nc1CCOc1cccc2c1ccn2CCC(=O)O`, the result in test [1] was inactive. In addition, the AC50 in test [4] was 11 µM (active); in test [10] it was 2.27 µM (active).

As for `O=C(N[C@@H](Cc1ccccc1)[C@@H](O)C(=O)N1C[C@@H](O)[C@@H](O)C1)c1cc2cc(Cl)ccc2[nH]1`, the result in [2], in test [12], in test [10], in [13] and in test [14] was inactive. The AC50 was 11.5 µM (active) in test [8] and 12.9 µM (active) in test [9].

The AC50 is the midpoint of the concentration-response curve, whichever way the signal moves.
